Active and inactive are the calls of the source.
What was measured:
[1] = compounds binding Alexa647 anti-His antibody – biochemical, small-molecule microarray, 635 nm fluorescence, artefact control for SMM control protein annotation, primary screen (AID 1128); conditions: higher = more signal;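 note: score merges feature fluorescence with signal-to-noise for each printed compound spot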
[2] = tested on: Human papillomavirus type 1a E7 protein (residues 1-88); assay: HPV1a E7 small-molecule binders, primary screen, biochemical, small-molecule microarray, residues 1-88, 635 nm (AID 1129); conditions: small-molecule microarray binding, fluorescence 635 nm; higher = more signal
[3] = target: Focal adhesion kinase 1 (Homo sapiens) (UniProt Q05397); assay: PTK2 protein binding on printed compound slides – biochemical, small-molecule microarray, 635/667 nm fluorescence, BSA, DTT, primary screen (AID 1130); conditions: 635 nm fluorescence, higher = more signal;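 note: composite of spot emission at 667 nm and signal to noise over triplicate slides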
Focal adhesion kinase 1 (Homo sapiens), sequence (Q05397 whole entry, looked up): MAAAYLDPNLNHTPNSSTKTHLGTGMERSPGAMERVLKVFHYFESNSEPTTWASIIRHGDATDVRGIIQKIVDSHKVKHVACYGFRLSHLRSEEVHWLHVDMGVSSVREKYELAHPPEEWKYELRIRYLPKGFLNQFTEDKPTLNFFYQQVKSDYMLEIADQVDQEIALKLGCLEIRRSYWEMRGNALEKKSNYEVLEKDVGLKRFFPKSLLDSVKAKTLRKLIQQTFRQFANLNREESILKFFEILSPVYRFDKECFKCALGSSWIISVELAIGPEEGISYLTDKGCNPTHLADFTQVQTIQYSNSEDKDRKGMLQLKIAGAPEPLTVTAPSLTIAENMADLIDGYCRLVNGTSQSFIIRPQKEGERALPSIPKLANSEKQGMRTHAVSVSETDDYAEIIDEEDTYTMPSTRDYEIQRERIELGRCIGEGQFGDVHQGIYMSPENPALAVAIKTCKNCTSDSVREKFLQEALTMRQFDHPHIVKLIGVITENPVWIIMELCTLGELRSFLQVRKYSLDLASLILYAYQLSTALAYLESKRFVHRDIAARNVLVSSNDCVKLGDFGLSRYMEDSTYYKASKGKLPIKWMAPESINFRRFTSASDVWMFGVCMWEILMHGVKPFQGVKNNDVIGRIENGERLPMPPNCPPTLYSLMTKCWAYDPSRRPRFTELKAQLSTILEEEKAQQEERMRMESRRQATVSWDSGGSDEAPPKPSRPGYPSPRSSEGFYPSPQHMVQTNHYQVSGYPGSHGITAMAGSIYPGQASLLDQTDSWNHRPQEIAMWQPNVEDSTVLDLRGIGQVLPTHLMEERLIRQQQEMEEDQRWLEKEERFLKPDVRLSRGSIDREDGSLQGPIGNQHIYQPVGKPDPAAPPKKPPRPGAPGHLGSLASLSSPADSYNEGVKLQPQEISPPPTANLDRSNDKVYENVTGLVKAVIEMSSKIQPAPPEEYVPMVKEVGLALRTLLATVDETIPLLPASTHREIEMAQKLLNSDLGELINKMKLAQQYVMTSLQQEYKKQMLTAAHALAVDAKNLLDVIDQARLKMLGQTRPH

[4] = tested on: Fibrinogen (Alexa647-labelled); assay: Alexa647-fibrinogen binding to printed small molecules – biochemical, small-molecule microarray, 635/667 nm fluorescence, artefact control for SMM control-protein annotation, profiling panel (AID 1131); conditions: fibrinogen-A647 binding fluorescence, higher = more signal;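 note: z-score merges 667 nm fluorescence with per-spot signal-to-noise over triplicate slides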
[5] = target: Follistatin (Homo sapiens) (UniProt P19883); assay: FST protein binding to printed compounds – biochemical, small-molecule microarray, 635/667 nm fluorescence, primary screen (AID 1132); conditions: 635 nm fluorescence, higher = more signal
Follistatin (Homo sapiens), sequence (P19883 whole entry, looked up): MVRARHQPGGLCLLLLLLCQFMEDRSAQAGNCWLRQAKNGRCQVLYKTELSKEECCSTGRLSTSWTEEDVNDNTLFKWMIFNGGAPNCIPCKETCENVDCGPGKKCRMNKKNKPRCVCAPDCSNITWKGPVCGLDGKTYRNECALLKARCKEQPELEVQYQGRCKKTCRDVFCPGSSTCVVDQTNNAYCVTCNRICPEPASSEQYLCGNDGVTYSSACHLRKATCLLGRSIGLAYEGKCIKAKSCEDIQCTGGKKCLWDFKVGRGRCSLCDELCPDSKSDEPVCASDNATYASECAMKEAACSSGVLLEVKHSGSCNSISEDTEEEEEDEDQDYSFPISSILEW

[6] = target: Fibroblast growth factor 2 (Homo sapiens) (UniProt P09038); assay: basic fibroblast growth factor binding to printed compounds – biochemical, small-molecule microarray, 635/667 nm fluorescence, primary screen (AID 1133); conditions: FGF2, fluorescence 635/667, higher = more signal
Fibroblast growth factor 2 (Homo sapiens), sequence (P09038 whole entry, looked up): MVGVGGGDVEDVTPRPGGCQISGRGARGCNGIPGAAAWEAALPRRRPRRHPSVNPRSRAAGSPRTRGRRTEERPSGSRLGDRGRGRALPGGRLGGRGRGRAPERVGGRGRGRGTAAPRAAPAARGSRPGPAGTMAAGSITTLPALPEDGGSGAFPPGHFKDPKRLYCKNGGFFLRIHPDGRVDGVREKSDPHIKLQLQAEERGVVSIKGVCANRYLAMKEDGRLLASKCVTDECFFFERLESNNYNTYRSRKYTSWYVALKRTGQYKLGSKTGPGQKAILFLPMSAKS

[7] = JC-1 mitochondrial potential readout, lung cancer cells – cell-based, A549, JC-1 fluorescence, basal, 24 h, 100 nL, profiling panel (AID 1138); conditions: higher = more signal;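 note: A549 lung adenocarcinoma cells under basal conditions with no added stimulus; test concentration not given here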
Lefty1 = Lefty1 protein binding to printed compounds – biochemical, small-molecule microarray, 635/667 nm fluorescence, primary screen (AID 1139); conditions: fluorescence 635/667, higher = more signal
[8] = tested on: wheat germ agglutinin (Triticum aestivum), Alexa647-labelled; assay: Alexa647-WGA lectin binding to printed small molecules – biochemical, small-molecule microarray, 635/667 nm fluorescence, artefact control for SMM control-protein annotation, profiling panel (AID 1140); conditions: WGA-A647 binding, 635 nm fluorescence, higher = more signal;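 note: score merges 667 nm feature emission with signal to noise over triplicate slides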
[9] = target: Luciferin 4-monooxygenase (Photinus pyralis) (UniProt P08659); assay: inhibition of purified Photinus pyralis luciferase – biochemical, luminescence, purified enzyme, 2006 set, primary screen (AID 1141); conditions: purified firefly luciferase, SteadyGlo luminescence, 30 min; higher = more signal, called active from +8 up or from −8 down;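 note: cell-free assay with purified firefly luciferase at 100 ng per well in PBS; test concentration not given here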
Luciferin 4-monooxygenase (Photinus pyralis), sequence (P08659 whole entry, looked up): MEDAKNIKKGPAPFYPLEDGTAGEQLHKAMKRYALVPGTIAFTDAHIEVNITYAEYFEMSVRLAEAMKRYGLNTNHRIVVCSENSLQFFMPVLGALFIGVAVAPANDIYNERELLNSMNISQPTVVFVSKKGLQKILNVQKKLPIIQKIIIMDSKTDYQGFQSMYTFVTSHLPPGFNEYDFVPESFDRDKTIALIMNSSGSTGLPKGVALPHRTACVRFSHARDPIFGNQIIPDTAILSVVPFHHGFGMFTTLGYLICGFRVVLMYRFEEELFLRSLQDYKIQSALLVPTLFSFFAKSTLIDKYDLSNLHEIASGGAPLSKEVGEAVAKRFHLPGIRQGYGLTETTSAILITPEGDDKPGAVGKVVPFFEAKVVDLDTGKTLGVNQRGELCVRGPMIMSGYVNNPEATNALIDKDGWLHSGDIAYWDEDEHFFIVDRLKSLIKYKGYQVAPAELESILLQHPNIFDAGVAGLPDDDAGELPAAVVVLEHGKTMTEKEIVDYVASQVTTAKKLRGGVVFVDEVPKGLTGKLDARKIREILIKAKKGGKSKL

| Compound | composite z-score [1] | composite z-score [2] | composite z-score [3] | composite z-score [4] | composite z-score [5] | composite z-score [6] | z-score [7] | composite z-score (Lefty1) | composite z-score [8] | z-score [9] |
| --- | --- | --- | --- | --- | --- | --- | --- | --- | --- | --- |
| CC(C)c1ccc(NN2C(C(O)C3CCCCC3)C=CC3C(=O)N(c4ccccc4)C(=O)C32)cc1 (stereo not given) | 1.04 | 1.21 | 0.401 | 0.987 | 0.946 | 0.66 | 0.257 | 1.29 | 1.27 | -1.36 (inactive) |
| COc1ccc(-c2cc3c(c(CCc4ccccc4)n2)[Si](C(C)C)(C(C)C)O[C@H]3c2ccccc2)cn1 | -0.0334 | -0.547 | 0.16 | 0.285 | 0.432 | 0.0958 | 0.412 | 0.169 | 0.0926 | -0.315 (inactive) |
| CC1CC/C=C\[C@H]2OC34C=CCN(CCN5CCOCC5)C(=O)[C@H]3N(C(CO)C(C)C)C(=O)[C@@H]4C2C(=O)O1 (stereo not given in full) | -0.622 | -0.033 | -0.125 | -0.248 | -0.277 | -0.3 | 0.302 | 0.544 | -0.281 | -0.723 (inactive) |
| C[C@]1(C(=O)NCC(F)(F)F)c2ccccc2C(=O)N(Cc2cc(C(F)(F)F)cc(C(F)(F)F)c2)[C@H]1c1ccc(CO)cc1 | 0.0266 | 0.416 | 0.0715 | 0.412 | -0.0478 | 0.292 | 1.23 | -0.541 | -0.174 | -1.17 (inactive) |
| CCc1cccc(NC(=O)O[C@H]2[C@H](OC(=O)Nc3ccccc3-c3ccccc3)[C@H](OC(=O)Nc3ccccc3-c3ccccc3)[C@@H](OC)O[C@@H]2CO)c1 | 0.979 | 1.21 | 0.775 | 1.01 | 1.36 | 0.598 | -1.35 | 1.21 | 0.834 | 1.09 (inactive) |
| Cc1c(NC(=O)/C(C#N)=C/C=C/c2ccc([N+](=O)[O-])cc2)c(=O)n(-c2ccccc2)n1C | 2.04 | 1.18 | -0.0384 | 1.02 | 1.06 | 1.11 | 0.138 | 0.78 | 0.685 | -4.99 (inactive) |
| CC(C)(C)OC(=O)CC[C@]1(C(N)=O)N=C(c2ccc(OCCCO)cc2)O[C@H]1c1ccccc1N=[N+]=[N-] | 2.8 | 0.977 | 0.178 | 0.746 | 1.2 | 0.38 | -0.12 | -0.512 | 1.1 | -8.33 (active) |
| O=C1O[C@H](c2ccccc2)[C@H](c2ccccc2)N2[C@H]1[C@@H](C(=O)N1CCCCCCC1)[C@]1(C(=O)Nc3ccc(C#CCCO)cc31)[C@H]2c1ccc(O)cc1 | 2.12 | 1.32 | 4.55 | 0.967 | 1.56 | 1.71 | 0.889 | 1.85 | 1.68 | 0.628 (inactive) |
| CN1C(=O)C2C(C1=O)C1C=C(CCCO)C2C(C2CC2)N1C (stereo not given) | -0.194 | -0.404 | 0.813 | -1.04 | -0.39 | 0.628 | 0.772 | -0.991 | 0.0425 | -0.224 (inactive) |
| COc1ccc(NN2C(C(O)c3ccc(F)cc3)C=CC3C(=O)N(C4CCCCC4)C(=O)C32)cc1 (stereo not given) | 0.683 | 1.25 | 0.382 | 0.997 | 1.15 | 0.314 | -0.462 | 0.174 | 1.14 | 0.613 (inactive) |
| C=CC[C@]1(C(N)=O)N=C(c2ccc(OCCCO)cc2)O[C@H]1c1ccccc1N=[N+]=[N-] | 1.98 | 0.766 | -0.336 | 0.753 | 1.12 | 0.812 | 1.62 | -0.0005 | 0.762 | -14.1 (active) |
| COc1ccc([Si](C)(C)[C@H]2[C@H](CC(=O)N3CCC[C@H]3CO)O[C@@]3(C(=O)N(Cc4cccc(N5CCCCC5=O)c4)c4ccccc43)[C@@H]2C)cc1 | 0.999 | 0.989 | 0.79 | 0.732 | 1.08 | 1.52 | 3.51 | 1.36 | 0.442 | -1.5 (inactive) |
| COC(=O)[C@@]1(Cc2ccc(F)cc2)[C@@H]2C(=CC(=O)[C@H]2CC(=O)C(=O)N2CCCC2)CN1C(=O)c1ccccc1 | 0.323 | 1.24 | 0.348 | 0.998 | 1.26 | 0.674 | 0.711 | 0.903 | 1.23 | -8.12 (active) |
| C=C(C(=O)CC[C@H](OC(=O)c1ccccc1-c1ccccc1C(=O)O)c1ccc(OCCO)cc1)C(C)C | 0.547 | 1.16 | 0.124 | 0.981 | 0.901 | 0.726 | -0.45 | 0.64 | 0.189 | -1.35 (inactive) |
| CO[C@H]1O[C@H](CO)[C@@H](OC(=O)CCc2ccccc2)[C@@H]2OC(=O)[C@@H](Cc3ccc4ccccc4c3)C/C=C/C[C@H](Cc3ccc4ccccc4c3)C(=O)O[C@@H]12 | 0.0781 | 0.0444 | 0.138 | -0.142 | -0.564 | -0.512 | 1.98 | -0.346 | -0.228 | -0.958 (inactive) |
| COc1cc2c(cc1O)C(C)N(Cc1sc3ccccc3c1Cl)CC2 (stereo not given) | -0.119 | -1.14 | -0.439 | -2.68 | -0.678 | -1.11 | 0.218 | -1.44 | 0.358 | 1.39 (inactive) |
| C=CC[C@@]1(C(=O)NCCCOC)N=C(c2ccc(OCCCO)cc2)O[C@@H]1c1ccccc1CN=[N+]=[N-] | 2.86 | 1.21 | 0.117 | 1.01 | 1.15 | 0.312 | 1.7 | 0.309 | 0.719 | 0.645 (inactive) |
| COc1ccc([Si](C)(C)[C@H]2[C@H](CC(=O)N3CCC[C@H]3CO)O[C@@]3(C(=O)N(C)c4ccccc43)[C@@H]2C)cc1 | 1.86 | 0.0098 | -0.0086 | 0.509 | 1.53 | 0.798 | -0.151 | 1.16 | 0.051 | 0.229 (inactive) |
| O=C1O[C@@H](c2ccccc2)[C@@H](c2ccccc2)N2[C@@H](c3ccc(OCCO)cc3)[C@]3(C(=O)Nc4ccc(C#CC5=CCCCC5)cc43)[C@@H](C(=O)Nc3nc4ccccc4s3)[C@H]12 | 0.22 | 0.525 | -0.0302 | 0.99 | 0.593 | 1.25 | -2.31 | 0.547 | 0.453 | -2.64 (inactive) |
| COc1ccc(CCNC(=O)[C@@]2(c3ccc([N+](=O)[O-])cc3)CC(=O)N(C3CCCCC3)[C@@H]2c2ccc(CO)cc2I)cc1 | 0.312 | 1.19 | 0.338 | -0.0396 | 1.04 | 1.24 | 3.1 | 0.0241 | 0.402 | -1.28 (inactive) |
| CCCCC(=C=CC[C@H](O)c1cccc(OCCO)c1)C[C@H](O)c1cc(Cl)cc(Cl)c1O | 0.172 | 0.559 | -0.0043 | 0.489 | 1.11 | 0.272 | 0.691 | 1.46 | 0.749 | -0.677 (inactive) |
| O=C1C2C=CC(C(O)C(c3ccccc3)c3ccccc3)N(Nc3ccccc3F)C2C(=O)N1c1ccccc1 (stereo not given) | 1.65 | 1.24 | 0.22 | 0.97 | 1.2 | 0.158 | -1.18 | 0.667 | 1.1 | 0.294 (inactive) |
| CC[C@@H](O[Si](C#C[Si](C(C)C)(C(C)C)C(C)C)(C(C)C)C(C)C)c1cn([C@H](CO)Cc2ccccc2)nn1 | 0.0554 | 0.339 | 0.324 | 0.412 | 0.448 | 0.729 | -0.208 | 1.21 | 0.884 | 0.635 (inactive) |
| COC(=O)[C@@]1(Cc2ccccc2)[C@H]2c3cc(C(=O)N(C)C)n(CCF)c3C[C@H]2CN1C(=O)c1ccccc1 | 2.32 | 0.728 | 0.326 | 0.339 | 0.0139 | -0.551 | 0.551 | -0.773 | 0.969 | 1.02 (inactive) |
| Cc1ccc(N2C(=O)c3ccccc3[C@@H](C(=O)NCCN3CCOCC3)[C@@H]2c2ccc(CO)cc2)nc1 | -0.227 | -0.818 | -0.317 | -2.27 | 0.37 | -1.08 | -0.0724 | -0.702 | -0.183 | 1.09 (inactive) |
| COC(=O)[C@@]1(Cc2ccccc2)[C@H]2c3cc(C(=O)N(C)C)n(Cc4ccc(Cl)c(C(F)(F)F)c4)c3C[C@H]2CN1C(=O)c1ccccc1 | 1.17 | 1.16 | -0.104 | 0.93 | 1.22 | 0.33 | 0.32 | 1.33 | 0.674 | 1.52 (inactive) |
| O=C1C2C=CC(C(O)C3CC=CCC3)N(Nc3ccc([N+](=O)[O-])cc3)C2C(=O)N1c1ccccc1 (stereo not given) | 2.2 | 1.2 | 0.876 | 0.994 | 1.36 | 0.0341 | -0.861 | 0.307 | 0.862 | 0.83 (inactive) |
| COCCOC(=O)N1C(=O)[C@@]2(c3cc(C#CCNC(N)=O)ccc31)[C@H](C(=O)N1CCN(c3ncccn3)CC1)[C@H]1C(=O)O[C@H](c3ccccc3)[C@H](c3ccccc3)N1[C@@H]2c1ccc(O)cc1 | -0.031 | -0.937 | -0.305 | -1 | -0.974 | -0.623 | 0.284 | -1.19 | 0.0548 | 0.0121 (inactive) |
| COc1ccc(C(=O)Nc2ccc(CN3C(=O)[C@]4(O[C@H](CC(=O)N(CCO)Cc5ccccc5)[C@@H]([Si](C)(C)c5ccc(OC)cc5)[C@@H]4C)c4ccccc43)cc2)cc1 | 0.122 | 1.14 | 0.677 | 0.375 | 1.25 | 1.31 | -0.474 | 1.32 | 0.162 | 0.505 (inactive) |
| C=CCNC(=O)[C@H]1[C@@H]2C(=O)O[C@@H](c3ccccc3)[C@@H](c3ccccc3)N2[C@@H](c2ccc(OCCO)cc2)[C@]12C(=O)N(C(=O)OCCOC)c1ccc(C#CCNC(N)=O)cc12 | 1.9 | 1.15 | 0.621 | 0.811 | 1.37 | 1.71 | -0.0216 | 0.707 | 0.929 | -0.0331 (inactive) |
